Experimental data reported in PubChem BioAssay AID624414 (National Center for Advancing Translational Sciences (NCATS), 2012).
Hit rate of the full screen: of about 410,000 compounds, about 480 (0.12%) were called active. Rule as the data show it: active = activation above about 50%; inconclusive = mostly about 30% to 49%; inactive = weaker than that. The sample as a whole holds a higher share of actives than the screen did.

The molecules below were run against Mucolipin-1 (Homo sapiens) (UniProt Q9GZU1) (assay: qHTS for Agonists of the Human Mucolipin Transient Receptor Potential 1 (TRPML1)). Details: TRPML1-expressing cells, Ca2+ dye fluorescence, FDSS; active compounds read high.
Sequence of Mucolipin-1 (Homo sapiens) (Q9GZU1 whole entry, looked up, the tested form may be a part): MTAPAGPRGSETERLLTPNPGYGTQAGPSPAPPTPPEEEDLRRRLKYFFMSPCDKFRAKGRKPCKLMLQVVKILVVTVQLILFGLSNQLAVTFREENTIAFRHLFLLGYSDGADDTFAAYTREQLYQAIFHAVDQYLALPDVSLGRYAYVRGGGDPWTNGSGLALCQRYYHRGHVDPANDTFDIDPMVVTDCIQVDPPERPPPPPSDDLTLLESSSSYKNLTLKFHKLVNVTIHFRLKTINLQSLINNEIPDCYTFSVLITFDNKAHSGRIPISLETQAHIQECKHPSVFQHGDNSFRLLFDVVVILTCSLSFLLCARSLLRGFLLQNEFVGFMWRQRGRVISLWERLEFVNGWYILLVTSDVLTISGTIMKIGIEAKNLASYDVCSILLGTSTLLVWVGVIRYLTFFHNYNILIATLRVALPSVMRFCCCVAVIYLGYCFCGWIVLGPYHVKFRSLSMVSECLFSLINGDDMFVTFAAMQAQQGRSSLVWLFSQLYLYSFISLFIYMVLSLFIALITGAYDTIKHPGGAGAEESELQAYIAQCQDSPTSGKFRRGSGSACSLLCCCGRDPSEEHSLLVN
From the text: Mutations of human Mucolipin transient receptor potential 1 (TRPML1) cause type IV mucolipidosis (ML4), a devastating neurodegenerative disease in young children. […] Currently, there is no treatment for ML4. […] Under physiological conditions, TRPMLs regulate membrane trafficking by transducing information about PI(3,5)P2 levels into changes in juxtaorganellar Ca2+, thereby triggering membrane fusion/fission events in the late endocytic pathways (endolysosomal trafficking). In addition, TRPML1 mediates release of Fe2+ from late endosomes and lysosomes, which is essential for cellular iron metabolism. Thus, impaired ion (Ca2+ and Fe2+) homeostasis underlies lysosomal dysfunction and ML4 phenotypes. In ML4 cells, the problem is twofold. First, defective Ca2+-dependent membrane trafficking due to TRPML1-deficiency causes accumulation of lipids and other bio-materials in the lysosome. The second strike comes from the lysosomal iron overload (due to impairment of TRPML1's Fe2+ conductivity), which converts the accumulated materials into the nondegradable (resistant to lysosomal degradation) lipofuscin (also called aging pigment) in the lysosome. Lipofuscin accumulation dramatically compromises the functions of lysosomes.
Niemann-Pick type C (NPC) disease is another lysosome storage disease (LSD) with severe neurodegeneration during the childhood. Currently, there is no cure for NPC. […] Thus, TRPML1 is likely to be an essential regulator of lysosome ion homeostasis. We specifically hypothesize that stimulating TRPML1's Fe2+/Ca2+ channel activity in the lysosome using synthetic agonists can alleviate neurodegeneration associated with ML4 or NPC.
To this end, a high throughput screen was developed in a miniaturized format to screen against the Molecular Libraries Small Molecule Repository (MLSMR) to find small molecules that act either as inhibitors or agonist against the TRPML1 channel.
NIH Chemical Genomics Center [NCGC]
NIH Molecular Libraries Probe Centers Network [MLPCN]
Assay Submitter (PI): Haoxing Xu, University of Michigan Ann Arbor
TRPML1-DL cells are dissociated from flasks, counted and, brought up to a density of 500,000 cells per mL of media containing a 1X Tet inducer. Using a Multidrop Combi, 3uL of this cell solution is dispensed to each well of a 1536 TC treated, black, clear bottom hi base plate for a final cell density of 1,500 cells per well. The assay plates are incubated overnight (approximately 16 hours) at 37 degrees C and 5% CO2. Using a Multidrop Combi, 2uL of ABD Ca8 no wash dye plus quencher is added to each well. The assay plates incubate at room temperature in the dark for 45-90 minutes. The assay plate is read on the FDSS using the following protocol: 10 second baseline read, 23nL of compounds and controls are added using 1536 pintool, agonist read for 110 seconds, 1 uL EC80 addition (4uM final 54-4 diluted in media), antagonist read for 110 seconds.
Also: 0% is about no effect.

Compound | activation
C(=Nc1ccc(/C=C/c2ccnc3ccccc23)cc1)Nc1ccc(/C=C/c2ccnc3ccccc23)cc1 | 8.34% (inactive)
CCOc1ccc(/C=C(\C#N)c2nc3ccccc3c(=O)[nH]2)cc1OC | 1.09% (inactive)
CC(C(=O)N1CCc2ccccc21)N(C)CC(=O)Nc1ccc(F)cc1 (stereo not given) | 51.7% (active)
O=C(CSc1ncc(-c2ccccc2)[nH]1)Nc1ccc(F)cc1F | 2.97% (inactive)
CN(C)c1cccc2ccccc12 | -0.266% (inactive)
CN(CCC#N)c1ccc(C=O)cc1 | -0.222% (inactive)
CN(N=O)c1ccc(C=C2c3ccccc3-c3ccccc32)cc1 | -0.127% (inactive)
COc1ccc(NC(=O)C2CCCN(S(=O)(=O)c3cccc4nonc34)C2)cc1Cl (stereo not given) | 0.791% (inactive)
CCc1ccc(CNCc2c(C(=O)O)n(Cc3ccc(F)cc3Cl)c3cc(OC)ccc23)cc1 | 0.807% (inactive)
CN(C(=N)N)c1ccc(/C=C2\C=Cc3ccccc32)cc1 | -0.285% (inactive)
NC(=O)Nc1ccc(/C=C/c2ccnc3ccccc23)cc1 | -0.0317% (inactive)
O=C(CSc1nccn1Cc1ccc(Cl)cc1)NCc1ccccc1 | -1.21% (inactive)
CCCN(CCC)c1nc2c(C)cccn2c(=O)c1/C=C1/SC(=S)N(Cc2ccco2)C1=O | 17.6% (inactive)
Cc1ccc(-c2nnc3ccc(SCC(N)=O)nn23)cc1 | -0.578% (inactive)
CCN(CC)c1ccc(C2C(C(N)=O)=C(C)Nc3nc(SCc4ccccc4)nn32)cc1 (stereo not given) | -0.404% (inactive)
COc1ccc(Cc2nc3ccc(C(=O)NCc4ccccc4Cl)cc3o2)cc1 | 0.91% (inactive)
N#Cc1ccc[n+](CC(=O)c2ccc(F)cc2)c1 | 1.03% (inactive)
Cc1cccc(N2CCN(C(c3ccccc3)c3nnnn3CC3CCCO3)CC2)c1C (stereo not given) | 83.5% (active)
CCOC(=O)N1CCC(NC(=O)c2cnn(-c3cccc(C)c3)c2C2CCN(C(=O)OC(C)(C)C)CC2)CC1 | 0.0606% (inactive)
C/C=C/NNC(=O)Cc1ccc(OC)cc1 | -0.93% (inactive)
COc1cc(OC)c(NC(=O)Cc2ccc(-n3c(C)nc4cccnc43)cc2)cc1Cl | 2.46% (inactive)
COc1ccc(OC)c(NC(=O)CSC2=Nc3ccccc3C3=NC(CC(=O)NCc4ccc(F)cc4)C(=O)N23)c1 (stereo not given) | 2.38% (inactive)
COc1ccc(C(=O)NCC(c2ccc(N(C)C)cc2)N2CCc3ccccc32)c(OC)c1 (stereo not given) | -0.0968% (inactive)

Compound | activation
CCN(CC)/[N+]([O-])=N/OCOC(=O)Cc1c(C)n(C(=O)c2ccc(Cl)cc2)c2ccc(OC)cc12 | 1.25% (inactive)
Cc1ccc(-c2nc(=N)sn2Cc2ccccc2)cc1 | 0.856% (inactive)
Cc1cccc(-n2ncc(C(=O)N3CCc4ccccc4C3)c2C2CCN(C(=O)OC(C)(C)C)CC2)c1 | 0.364% (inactive)
CCN1CCN(c2ccc(/C=C/c3ccnc4ccccc34)cc2)CC1 | 5.01% (inactive)
O=C1c2ccccc2S(=O)(=O)c2cc(N3CCN(c4ccccn4)CC3)ccc21 | -0.448% (inactive)
CN(CC(=O)Nc1ccc(C(N)=O)cc1)S(=O)(=O)c1ccc2c(c1)OCCO2 | 0.311% (inactive)
C=C1C=C(C)n2ncc(C(=O)Nc3ccccc3O)c2N1 | -0.539% (inactive)
COC(=O)C1=C(c2ccccc2)c2ccccc2S(=O)(=O)N1CC(=O)Nc1ccccc1C(F)(F)F | 1.11% (inactive)
Nc1nc(N)c(N=O)c(N)n1 | -0.147% (inactive)
COc1ccccc1CNc1nccn(-c2ccc(F)cc2)c1=O | 0.564% (inactive)
ClC/C=C/C[n+]1ccccc1Cl | 0.254% (inactive)
COc1cc2nc(C#Cc3nc4cc(OC)c(OC)cc4[nH]3)[nH]c2cc1OC | -0.266% (inactive)
N#Cc1ccc[n+](CC(=O)c2ccc(O)c(O)c2)c1 | 6.5% (inactive)
CCC(=O)Nc1ccc(C)cc1-c1nc2ccccc2n(Cc2ccccc2)c1=O | 0.405% (inactive)
CCC(C)N(c1ccc(/C=C/c2ccnc3ccccc23)cc1)C(C)CC (stereo not given) | 18.2% (inactive)
COc1ccc(-c2ccc(C3C4C=CCCC4(C)C(=O)N3Cc3ccccc3)c(F)c2)cc1OC (stereo not given) | 0.474% (inactive)
O=[N+]([O-])c1ccc(/C=C/c2ccc3cccnc3c2)cc1 | -0.507% (inactive)
Cc1ccccc1NC(=O)Cn1c(=O)n(CC2CCC(C(=O)NCCc3ccccc3)CC2)c(=O)c2ccccc21 (stereo not given) | 0.124% (inactive)
COc1ccc(C(=O)c2oc3ccccc3c2NC(=O)COc2cccc(C)c2)cc1 | -0.131% (inactive)
CCCN1CCC(=O)N(C(CSc2ccc(C)cc2)Cc2ccccc2)CC1 (stereo not given) | 1.24% (inactive)
NC(=O)c1ccc(NC(=O)COC(=O)C(Cc2ccccc2)NC(=O)c2ccccc2)cc1 (stereo not given) | 4.33% (inactive)
CN(C(=O)CN(CCO)CC(=O)N(C)C(C)(C)Cc1ccccc1)C(C)(C)Cc1ccccc1 | 51.2% (active)
